Test results from PubChem BioAssay (Tox21).
Records with an inconclusive call do not appear. Active and inactive are the calls of the source. Unless noted, calls follow the shape of the dose curve; as a rule, active = well fitted curve in the direction sought with a large enough effect in the repeat runs; inconclusive = weak or mixed curves; inactive = no such curve, though single readings can be large; an effect the other way counts as inactive or inconclusive.

Key:
[1] = target: Luciferin 4-monooxygenase (Photinus pyralis) (UniProt P08659); test: qHTS assay to identify small molecule inhibitors of firefly luciferase (AID 1224835); also: nearly all actives have a fitted effect of over 25% in size; also: potency is read from the fitted curve at half-maximal effect
Luciferin 4-monooxygenase (Photinus pyralis), sequence (P08659 whole entry, looked up): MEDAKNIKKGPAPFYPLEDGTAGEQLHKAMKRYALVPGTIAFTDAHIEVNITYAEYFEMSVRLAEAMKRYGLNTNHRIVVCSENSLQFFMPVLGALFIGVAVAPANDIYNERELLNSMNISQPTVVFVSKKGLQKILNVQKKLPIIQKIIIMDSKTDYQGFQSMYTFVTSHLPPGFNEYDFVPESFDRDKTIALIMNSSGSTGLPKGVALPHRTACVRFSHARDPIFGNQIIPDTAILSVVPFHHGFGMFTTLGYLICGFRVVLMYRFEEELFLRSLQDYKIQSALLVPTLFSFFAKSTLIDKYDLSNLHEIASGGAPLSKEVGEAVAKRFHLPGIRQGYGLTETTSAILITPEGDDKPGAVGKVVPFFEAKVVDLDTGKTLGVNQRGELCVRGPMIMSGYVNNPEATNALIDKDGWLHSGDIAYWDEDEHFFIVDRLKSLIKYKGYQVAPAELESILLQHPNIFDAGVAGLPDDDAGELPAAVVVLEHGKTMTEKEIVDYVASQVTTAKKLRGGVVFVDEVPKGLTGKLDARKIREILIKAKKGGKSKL
How it was run: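 Quantitative HTS format; KM concentrations of both substrates. Purified P. pyralis FLuc activity quantified from luminescence images.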

[2] = qHTS assay to identify small molecule agonists of the constitutive androstane receptor (CAR) signaling pathway - cell viability counter screen (AID 1224836); also: nearly all actives have a fitted effect of over 45% in size
How it was run: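 Multiplexed viability check: HepG2-CYP2B6-hCAR cells, 15-point compound dosing, 0.75 uM PK11195 final, 23 h at 37 C, CellTiter-Fluor fluorescence.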

[3] = qHTS assay to identify small molecule antagonists of the constitutive androstane receptor (CAR) signaling pathway - cell viability counter screen (AID 1224837); also: nearly all actives have a fitted effect of over 45% in size
How it was run: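 Read-out: CellTiter-Fluor fluorescence after 23 hr at 37 C/5% CO2. Cells: HepG2 double-stable for hCAR and CYP2B6-2.2kb. Compounds tested at 15 concentrations in the presence of CITCO, final concentration 50 nM.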

[4] = target: Nuclear receptor subfamily 1 group I member 3 (Homo sapiens) (UniProt Q14994); test: qHTS assay to identify small molecule antagonists of the constitutive androstane receptor (CAR) signaling pathway (AID 1224838);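 also: HepG2 cells stably expressing hCAR with CYP2B6 luciferase reporter stimulated by CITCO; nearly all actives have a fitted effect of over 40% in size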; also: potency is read from the fitted curve at half-maximal effect
Nuclear receptor subfamily 1 group I member 3 (Homo sapiens), sequence (Q14994 whole entry, looked up): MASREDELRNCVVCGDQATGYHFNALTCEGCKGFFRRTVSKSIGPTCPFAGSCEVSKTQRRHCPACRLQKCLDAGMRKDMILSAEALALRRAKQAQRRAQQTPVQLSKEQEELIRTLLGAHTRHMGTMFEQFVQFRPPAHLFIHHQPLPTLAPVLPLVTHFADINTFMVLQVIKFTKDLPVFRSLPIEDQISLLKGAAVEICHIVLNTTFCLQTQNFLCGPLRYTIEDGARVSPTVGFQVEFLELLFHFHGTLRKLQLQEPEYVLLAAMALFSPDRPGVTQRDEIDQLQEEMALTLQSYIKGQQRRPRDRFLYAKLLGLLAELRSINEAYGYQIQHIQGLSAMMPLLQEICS
How it was run: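 Read-out: ONE-Glo luciferase luminescence after 30 min at room temperature. HepG2-CYP2B6-hCAR double-stable cells, compounds in 15-point titration plus 50 nM CITCO final, 24 h at 37 C/5% CO2.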

[5] = qHTS assay to identify small molecule antagonists of the estrogen related receptor signaling pathway with the pleiotropic PPARgamma coactivator (PGC) from Tox21 10K library - cell viability counter screen (AID 1224840; active = well fitted cell-killing curve with a large enough effect in the repeat runs, not every such curve was filed as active; also: nearly all actives have a fitted effect of over 40% in size)
How it was run: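 Fluorescence read-out of CellTiter-Fluor viability reagent, added after cells had been exposed to compound in DMSO for 17.5 h at 37 C; 30 min development at 37 C/5% CO2. Cells: PGC/ERR line, 2,000/well.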

[6] = qHTS assay to identify small molecule antagonists of the estrogen related receptor signaling pathway with the pleiotropic PPARgamma coactivator (PGC) from Tox21 10K library (AID 1224841; call rule not given here; also: actives are mostly falling curves and most rising ones were filed inactive; nearly all actives have a fitted effect of over 50% in size; also: potency is read from the fitted curve at half-maximal effect)
How it was run: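 Luminescence read-out (One-Glo luciferase reagent, 30 min at room temperature) from PGC/ERR cells exposed to DMSO-dissolved test compounds for 18 h at 37 C; cells, 2,000 per well, had been preincubated 6 h before compound transfer.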

[7] = qHTS assay to identify small molecule agonists of the estrogen related receptor signaling pathway with the pleiotropic PPARgamma coactivator (PGC) from Tox21 10K library (AID 1224842); also: nearly all actives have a fitted effect of over 15% in size; also: potency is read from the fitted curve at half-maximal effect
How it was run: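 PGC/ERR reporter cells (NTP line) were seeded 2,000 per well, rested 6 h at 37 C/5% CO2, then pin-dosed with compounds in DMSO for 18 h at 37 C; luciferase read by One-Glo luminescence after 30 min at room temperature.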

[8] = target: Thyrotropin receptor (Homo sapiens) (UniProt P16473); test: qHTS assay to identify small molecule agonists of the thyroid stimulating hormone receptor (TSHR) signaling pathway (AID 1224843; calls by dose curve; also: nearly all actives have a fitted effect of over 45% in size)
Thyrotropin receptor (Homo sapiens), sequence (P16473 whole entry, looked up): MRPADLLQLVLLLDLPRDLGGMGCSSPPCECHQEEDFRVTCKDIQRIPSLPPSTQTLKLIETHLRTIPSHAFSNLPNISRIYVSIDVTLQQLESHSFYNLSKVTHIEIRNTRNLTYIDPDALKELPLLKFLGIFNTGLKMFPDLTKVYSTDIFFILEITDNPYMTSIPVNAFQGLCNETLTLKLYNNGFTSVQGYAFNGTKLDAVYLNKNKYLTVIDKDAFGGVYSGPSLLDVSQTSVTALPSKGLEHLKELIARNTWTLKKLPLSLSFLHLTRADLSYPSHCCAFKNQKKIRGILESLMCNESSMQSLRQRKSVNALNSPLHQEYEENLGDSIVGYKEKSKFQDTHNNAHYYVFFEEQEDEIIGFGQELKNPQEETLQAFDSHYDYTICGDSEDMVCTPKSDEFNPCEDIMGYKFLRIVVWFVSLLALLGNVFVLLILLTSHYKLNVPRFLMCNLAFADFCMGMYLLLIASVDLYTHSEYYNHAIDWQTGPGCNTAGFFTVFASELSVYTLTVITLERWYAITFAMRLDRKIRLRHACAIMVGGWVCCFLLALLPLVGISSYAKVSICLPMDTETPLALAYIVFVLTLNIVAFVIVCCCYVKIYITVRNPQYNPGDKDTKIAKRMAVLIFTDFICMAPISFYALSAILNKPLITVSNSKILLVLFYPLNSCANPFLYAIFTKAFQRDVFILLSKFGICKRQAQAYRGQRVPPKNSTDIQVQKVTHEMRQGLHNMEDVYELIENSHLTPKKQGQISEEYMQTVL
How it was run: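 Compounds are titrated over 15 concentrations, in triplicate, onto TSHR-HEK293 cells seeded at 800/well. Plates sit 30 min at room temperature before cAMP-d2 and anti-cAMP cryptate are added; signal is read after a further hour.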

[9] = qHTS assay to identify small molecule agonists of H2AX (AID 1224845; active = well fitted activation curve with a large enough effect in the signal ratio in the repeat runs, not every such curve was filed as active; the % refers to the signal ratio)
How it was run: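 Wild-type CHO-K1 cells plated overnight, then exposed 3 hr at 37C to compounds at 15 concentrations (0.76% DMSO). Lysed, then HTRF anti-pH2AX(S139)-cryptate/anti-H2AX-d2 detection after 24 hr at room temperature; emissions 665 and 620 nm.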

[10] = qHTS assay to identify small molecule agonists of H2AX - cell viability counter screen (AID 1224847; calls by dose curve; also: top concentration of the series differs between compounds; nearly all actives have a fitted effect of over 30% in size)
How it was run: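 After overnight plating of 1000 CHO-K1 cells per well, a 15-concentration compound series was applied for 3 hr at 37C. Luminescence from CellTiter-Glo, read following 30 min at room temperature, reflected cell viability.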

[11] = qHTS assay to identify small molecule agonists of the estrogen related receptor (ERR) signaling pathway from Tox21 library (AID 1224849; calls by dose curve; also: nearly all actives have a fitted effect of over 15% in size); conditions: ERR reporter cell line, ONE-Glo luciferase, 18 h; at 92.4 µM (top of the series) unless noted
How it was run: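 Luminescence readout (ONE-Glo, 30 min RT) after 18 h compound exposure at 37 C of NTP-supplied ERR reporter cells; cells were plated 6 h before compound addition by pin tool.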

[12] = qHTS RealTime-Glo MT Cell Viability Assay in HepG2 cells - 24 hour (AID 1224867); also: nearly all actives have a fitted effect of over 50% in size
How it was run: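 Viability was tracked continuously by NanoLuc luminescence from prosubstrate reduced by living HepG2 cells, at successive time points over 40 h of compound exposure. Cells with reagent were preincubated 5 h at 37 °C before compound addition.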

[13] = qHTS RealTime-Glo MT Cell Viability Assay in HEK293 cells - 32 hour (AID 1224868); also: nearly all actives have a fitted effect of over 50% in size; also: potency is read from the fitted curve at half-maximal effect
How it was run: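 Viability tracked continuously by luminescence as live cells reduce a prosubstrate for NanoLuc; HEK293 cells preincubated 5 h, compound-treated at 37 C, and read at 0, 8, 16, 24, 32 and 40 h.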

[14] = A CellTox Green Cytotoxicity Assay to monitor cytotoxicity in HEK293 cells - 0 hour (AID 1224869); also: nearly all actives have a fitted effect of over 50% in size; also: potency is read from the fitted curve at half-maximal effect
How it was run: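 Read-out: fluorescence of a cell-impermeant cyanine dye staining DNA of dead cells, proportional to cytotoxicity. HEK293, 600 cells/well with reagent, compound (23 nL DMSO) added after 5 h; reads at 0, 8, 16, 24, 32, 40 h.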

[15] = qHTS assay to identify small molecule antagonists of the estrogen related receptor (ERR) signaling pathway from Tox21 library - cell viability counter screen (AID 1224834); also: nearly all actives have a fitted effect of over 30% in size; also: potency is read from the fitted curve at half-maximal effect
How it was run: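 Multiplexed viability counter screen in ERR cells: 17.5 h compound exposure at 37 C, CellTiter-Fluor added, 30 min at 37 C/5% CO2, fluorescence read.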

[16] = target: Nuclear receptor subfamily 1 group I member 3 (Homo sapiens) (UniProt Q14994); test: qHTS assay to identify small molecule agonists of the constitutive androstane receptor (CAR) signaling pathway (AID 1224839); also: nearly all actives have a fitted effect of over 15% in size; also: potency is read from the fitted curve at half-maximal effect;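 as to activation: HepG2 cells stably carrying human CAR and a CYP2B6 luciferase reporter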
How it was run: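 Using human hepatoma HepG2 cells engineered with hCAR and a CYP2B6-2.2kb reporter, 15-concentration compound series were incubated 24 h alongside PK11195 at 0.75 uM final, with luminescence quantified afterwards.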

[17] = qHTS assay to identify small molecule agonists of the hypoxia (HIF-1) signaling pathway (AID 1224846; active = well fitted activation curve with a large enough effect in the signal ratio in the repeat runs, not every such curve was filed as active; the % refers to the signal ratio)
How it was run: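 Beta-lactamase FRET read-out (CCF4-AM substrate) from ME-180 cells carrying an HRE-driven bla reporter, after 17 hrs compound exposure at 37C/5% CO2. Cells were seeded at 2,000 per well in 0.5% dialyzed FBS medium and preincubated 5 hrs.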

[18] = qHTS assay to identify small molecule agonists of the hypoxia (HIF-1) signaling pathway - cell viability counter screen (AID 1224844; calls by dose curve; also: nearly all actives have a fitted effect of over 50% in size; also: potency is read from the fitted curve at half-maximal effect)
How it was run: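 CellTiter-Glo luminescence read-out, 30 min RT, taken in the same wells as the beta-lactamase HRE reporter assay; HRE-bla ME-180 cells, 0.5% dialyzed FBS, 17 hr compound treatment at 37C, 5% CO2.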

[19] = qHTS assay to identify small molecule antagonists of the estrogen related receptor (ERR) signaling pathway from Tox21 library (AID 1224848); also: nearly all actives have a fitted effect of over 50% in size; also: potency is read from the fitted curve at half-maximal effect
How it was run: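 First, 2,000 ERR cells per well were plated and held 6 h at 37 C/5% CO2. Next, compounds in DMSO were pinned in and left 18 h at 37 C. Finally, ONE-Glo was added and luminescence read after 30 min at room temperature.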
% is scaled to controls: 0 for no effect and ±100 for the full control effect.

CC(C)C/C=C(\C=O)c1ccccc1
inactive: Potency [1] | Potency [2] | Potency [3] | Potency [4] | Potency [5] | Potency [6] | Potency [7] | Potency [8] | Potency [9] | Potency [10] | activity change, positive = activation [11] -20.3% | outcome [12] | Potency [13] | Potency [14]

Cc1c(Cl)cccc1Nc1ccccc1C(=O)O
inactive: Potency [15] | Potency [2] | Potency [3] | Potency [4] | Potency [5] | Potency [8] | Potency [9] | Potency [10] | outcome [12] | Potency [13] | Potency [14]

CC(C)CC(C)(C)C
inactive: Potency [1] | Potency [2] | Potency [3] | Potency [4] | Potency [5] | Potency [7] | Potency [8] | Potency [9] | outcome [17] | Potency [10] | activity change, positive = activation [11] -31.7% | outcome [12]
active: Potency [16] 63.4 µM

CC1=CC(=C(c2ccc(N)cc2)c2ccc(N)cc2)C=CC1=N
inactive: activity change, negative = inhibition [1] -4.83% [at 10.5 µM] | viability change, negative = cytotoxic [2] -5.57% [at 8.39 µM] | activity change, negative = cytotoxicity [3] -13.7% [at 8.39 µM] | activity, negative = inhibition [4] 3.44% [at 8.39 µM] | activation [16] -0.508% [at 8.39 µM] | activation [7] -25.9% [at 8.39 µM] | activation [8] 3.86% [at 8.39 µM] | activity change, negative = cytotoxicity [18] -15.8% [at 6.97 µM] | activation (H2AX phosphorylation) [9] -3.22% [at 14 µM] | activation [17] 0.607% [at 7.01 µM] | activity change, positive = activation [11] -47.7% [at 8.39 µM] | activity change, negative = cytotoxicity [12] -2.94% [at 6.97 µM] | cytotoxicity [14] -6.03% [at 6.97 µM]
active: Potency [6] 2.76 µM | Potency [19] 2.19 µM

C=C[Si](OCC)(OCC)OCC
inactive: Potency [15] | Potency [2] | Potency [3] | Potency [5] | Potency [8] | Potency [18] | Potency [9] | outcome [17] | outcome [12] | Potency [13] | Potency [14]

O=C(O)c1c2ccccc2cc2ccccc12
inactive: Potency [15] | Potency [2] | Potency [5] | Potency [8] | Potency [18] | outcome [12] | Potency [14]
active: Potency [13] 43.5 µM

CCn1nc(Cc2ccccc2)cc1C1CCN(C[C@H]2C[C@H](N(C)[C@@H](C(=O)O)C(C)C)C[C@@H]2c2cccc(F)c2)CC1
inactive: Potency [1] | Potency [2] | Potency [4] | Potency [16] | Potency [5] | Potency [6] | Potency [7] | Potency [8] | Potency [9] | outcome [17] | Potency [10] | activity change, positive = activation [11] -18.7% | outcome [12]

Sc1nc(S)nc(S)n1
inactive: Potency [15] | Potency [2] | Potency [3] | Potency [5] | Potency [6] | Potency [7] | Potency [8] | Potency [18] | Potency [9] | outcome [17] | Potency [10] | activity change, positive = activation [11] -29.2% [at 42.5 µM] | outcome [12] | Potency [14]

Cc1ccc(NC(=O)c2ccc(CN3CCN(C)CC3)cc2)cc1Nc1nccc(-c2cccnc2)n1
inactive: Potency [4] | Potency [5] | Potency [8] | Potency [18] | Potency [9] | Potency [10] | outcome [12] | Potency [14]
active: Potency [15] 23.7 µM | Potency [13] 21.3 µM

COc1ccc(/C(C)=C/C(=O)O)c(OC)c1
inactive: Potency [15] | Potency [2] | Potency [3] | Potency [5] | Potency [6] | Potency [7] | Potency [8] | Potency [9] | outcome [17] | Potency [10] | Potency [19] | activity change, positive = activation [11] 8.11% [at 42.5 µM] | outcome [12] | Potency [13] | Potency [14]

COc1ccc(/C=C/c2cc(OC)cc(=O)o2)cc1
active: Potency [1] 5.15 µM | Potency [16] 6.26 µM | Potency [7] 7.88 µM | activity change, positive = activation [11] 55.8% [at 42.5 µM] | Potency [13] 11.2 µM
inactive: Potency [2] | Potency [4] | Potency [5] | Potency [9] | outcome [17] | Potency [10] | Potency [19] | outcome [12] | Potency [14]

NC(=O)c1ccccc1C(N)=O
inactive: Potency [15] | Potency [2] | Potency [16] | Potency [7] | Potency [8] | Potency [9] | outcome [17] | Potency [10] | activity change, positive = activation [11] -52.8% | outcome [12]
active: Potency [4] 30.8 µM | Potency [18] 49.2 µM | Potency [19] 48.8 µM | Potency [13] 31 µM | Potency [14] 49.2 µM

O=C(C1CCCCC1)N1CC(=O)N2CCCc3ccccc3C2C1 (stereo not given)
inactive: Potency [1] | Potency [2] | Potency [3] | Potency [5] | Potency [8] | Potency [9] | outcome [17] | Potency [10] | outcome [12] | Potency [13] | Potency [14]

CCCOC(C)=O
inactive: Potency [15] | Potency [2] | Potency [4] | Potency [16] | Potency [5] | Potency [8] | Potency [9] | outcome [12] | Potency [13]

CC(=O)CC/C=C(\C)CC/C=C(\C)CC/C=C(\C)CCC=C(C)C
inactive: Potency [15] | Potency [2] | Potency [3] | Potency [4] | Potency [5] | Potency [18] | Potency [9] | outcome [17] | Potency [10] | outcome [12] | Potency [14]

Clc1nc2ccccc2nc1Cl
inactive: Potency [15] | Potency [2] | Potency [3] | Potency [5] | Potency [8] | Potency [18] | Potency [9] | outcome [17] | Potency [10] | outcome [12] | Potency [14]
